# Source: PubChem (several laboratories)
# PHOSPHO1 block – PubChem AID 1565. 290,000 tested, 1.1% active. inhibition, % at 13.3 µM. recombinant PHOSPHO1, absorbance phosphatase assay; in the data active = inhibition above about 60%
# Target sequence (Q8TCT1 whole entry, looked up): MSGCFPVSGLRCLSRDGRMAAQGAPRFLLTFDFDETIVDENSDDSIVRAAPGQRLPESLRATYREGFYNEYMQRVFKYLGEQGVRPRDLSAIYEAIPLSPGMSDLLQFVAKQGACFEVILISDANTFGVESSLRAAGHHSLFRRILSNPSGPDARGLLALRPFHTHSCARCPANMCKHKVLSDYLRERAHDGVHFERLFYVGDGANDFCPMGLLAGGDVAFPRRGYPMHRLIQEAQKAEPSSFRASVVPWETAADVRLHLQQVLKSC
# pCIP destab – p/CIP-EGFP fusion destabilizers, primary screen, fluorescence, F442A cells | Q05BA5 | 16 h | decrease of EGFP signal, % at 10 µM | 290,000 tested, 0.01% active;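 active = EGFP signal decrease of at least 30% at 10 µM or well 3 SD below plate mean, unless failing retest; inactive = the rest, including hits failing retest or dose response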
# PvdQ acylase – P. aeruginosa PvdQ acylase inhibitors, primary screen, biochemical, fluorescence, plate reader and imaging, single point | inhibition, % at 10 µM | purified PvdQ acylase | AID 488965, 2010 | 340,000 tested, 0.063% active; in the data active = inhibition above about 30%, passing the limit was not always enough; inconclusive = no clear call, values can overlap the other calls;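 note: 0% = vehicle neutral wells and 100% = reference inhibitor wells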
# JMJD2C inh – inhibitors of GASC-1 histone demethylase, primary screen, biochemical, fluorescence, DELFIA europium. AID 2099, 2009. GST-JMJD2C(1-420) H3K9me3 demethylation. inhibition, % at 2.35 µM. Lysine-specific demethylase 4C (Homo sapiens), Q9H3R0. 330,000 tested, 0.069% active;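 active = more than half of a compound's replicate wells show inhibition beyond 50%, single wells judged on their own value; inconclusive = some, but no more than half, of replicates pass 50% inhibition; inactive = no replicate passes 50% inhibition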;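 note: signal counts dimethyl H3K9 product captured on neutravidin plate; 0% = median of DMSO wells and 100% = 0.3 times that DMSO median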
# Target sequence (Q9H3R0 1-420 limits assumed): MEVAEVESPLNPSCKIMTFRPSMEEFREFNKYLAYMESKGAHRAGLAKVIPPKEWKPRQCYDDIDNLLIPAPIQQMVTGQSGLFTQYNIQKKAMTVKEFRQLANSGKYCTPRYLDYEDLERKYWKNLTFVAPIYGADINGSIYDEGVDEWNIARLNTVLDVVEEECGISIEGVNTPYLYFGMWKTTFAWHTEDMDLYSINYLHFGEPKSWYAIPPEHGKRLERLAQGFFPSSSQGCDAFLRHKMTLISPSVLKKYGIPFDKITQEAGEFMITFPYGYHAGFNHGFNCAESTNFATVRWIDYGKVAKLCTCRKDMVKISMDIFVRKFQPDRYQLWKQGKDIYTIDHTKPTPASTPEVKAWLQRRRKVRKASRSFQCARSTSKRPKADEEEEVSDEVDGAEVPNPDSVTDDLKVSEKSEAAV
# SUMO Mot1 rescue – yeast Mot1-301 growth rescue at high temperature, primary screen, SUMOylation pathway inhibitor project, S. cerevisiae, ATP luminescence, 38.5C; S. cerevisiae Mot1-301 growth rescue; percent above DMSO median, 100 means doubled; growth rescue, % at 18.8 µM; 320,000 tested, 1% active; AID 2716, 2010;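 active = every valid replicate shows activation above 250% relative to neutral control wells; inactive = the rest, any valid replicate at or below 250%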;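 note: OY570 slx delta 5 strain wells were the positive control but not used for scaling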
# HDAC3 inhib – HDAC3 deacetylase inhibitors, primary screen, biochemical, fluorescence, cell-free homogeneous. Histone deacetylase 3 (Homo sapiens), O15379. recombinant HDAC3, fluorogenic peptide/trypsin coupled. inhibition, % at 8.3 µM. 320,000 tested, 0.15% active. AID 2718, 2010; in the data active = inhibition above about 26%, passing the limit was not always enough; inconclusive = no clear call, values can overlap the other calls
# An asterisk follows results filed as active; ? = inconclusive; . = not tested or not shown. Only some compounds are listed: those with a hit (about 2.2% of all), similar ones and a draw of the others.
SMILES,PHOSPHO1 block,pCIP destab,PvdQ acylase,JMJD2C inh,SUMO Mot1 rescue,HDAC3 inhib
CCn1c(CSc2nc3ccccc3s2)nnc1SCC(=O)c1ccc(O)cc1O,83.3*,0.5,-9.5,-0.5,12.8,2.2
O=C(O)c1c2c(nc3ccccc13)CCCCC2,-4.0,6.6,1.1,2.1,-10.4,0.7
CON(C)S(=O)(=O)c1cccc(C(=O)N(CC(=O)Nc2ccccc2C(F)(F)F)Cc2ccco2)c1,.,.,-15.1,-4.5,-0.6,-14.7
CCOc1ccc(OCCC(=O)OCC(=O)NC(C)c2ccccc2)cc1 (centres undefined),.,.,-14.1,7.4,9.3,-1.6
COc1ccc(NS(=O)(=O)c2cccc(C(=O)NCc3ccco3)c2)cc1,.,.,-13.2,7.5,0.2,-6.8
Cc1ccc(N(CC(=O)NCc2ccco2)C(=O)CCC(=O)Nc2nccs2)c(C)c1,0.1,3.3,-5.4,12.7,-7.8,6.7
CCOC(=O)COc1c(Cl)cc(/C=C2\N=C(C)OC2=O)cc1OC,.,.,-3.9,-6.5,-1.1,65.9*
CCCCCCCCNc1ccccc1S(=O)(=O)NCc1ccccc1,.,.,12.0,.,.,.
Cc1ccccc1/C=C/C1=NCCN1,.,.,-6.0,.,1.6,5.7
Clc1cccc(Nc2ncnc3ccc(Br)cc23)c1,62.0*,4.4,12.4,8.1,183.8,.
CC12CCC(=O)C=C1CCC1C2CCC2(C)C1CC[C@]2(O)C(=O)CO (some centres undefined),67.6*,4.6,-17.9,-1.0,7.9,-0.9
COCC(=O)N1CCCC(CNS(=O)(=O)c2ccc(OC)cc2)C1 (centres undefined),42.9,-12.2,-18.5,-4.0,669.8*,-1.5
C/C(=N\Nc1cccc(Cl)c1)c1ccc(-n2ccnc2)cc1,45.4,2.4,-8.2,-3.7,130.1,6.2
COc1ccc(-c2ccc(CCC(=O)O)n2NC(=O)c2ccc(O)cc2)cc1,62.8*,-5.1,-9.9,0.5,-7.3,-7.3
COc1ccc(Cn2c(SCC#N)nc3ccc(N4CCOCC4)cc3c2=O)cc1,32.7,7.0,-10.0,5.3,-5.6,-1.7
CCSc1nccc(-c2nn(-c3ccc(C)cc3)ccc2=O)n1,10.1,4.8,-2.6,-23.7,-3.0,4.7
O=C(NCCCN1CCOCC1)C(=O)NCC1OCCCN1S(=O)(=O)c1cc(F)ccc1F (centres undefined),75.4*,-11.6,-27.6,.,256.2,2.7
Cc1cc(C)n(-c2nc(NCCO)c3c4c(sc3n2)CCCC4)n1,80.7*,-1.9,-11.9,1.1,21.6,-8.3
CCc1nnc(SCC(=O)Nc2ccc(N3CCOCC3)cc2)o1,28.4,10.2,-3.0,5.5,-16.2,-5.6
CCOC(=O)c1c(NC(=O)COC(=O)c2cnccn2)sc(C)c1C,.,.,-4.6,7.7,-19.9,4.2
COc1cccc(CNc2ccc(S(=O)(=O)N3CCCC3)cn2)c1,.,.,-11.0,0.0,4.2,-3.0
Cc1ccc(NC(=O)CSCC(=O)N(C)CC(=O)Nc2cccc3ccccc23)cc1,.,.,-14.7,-9.1,230.3,2.8
Clc1ccc(C=NN2CCCCCC2)cc1,.,.,-8.6,.,.,.
CC(C)(C)C1=CC=C(C(C)(C)C)C(=O)C1=O,66.8*,-5.1,.,-8.0,62.3,.
CNC(=S)NNC(=O)c1cccn(Cc2ccc(Cl)cc2Cl)c1=O,-61.4,-5.5,.,3.2,335.9*,0.1
SMILES,PHOSPHO1 block,pCIP destab,PvdQ acylase,JMJD2C inh,SUMO Mot1 rescue,HDAC3 inhib
O=C(C1=C[C@H](c2csc3ccccc23)C[C@H](OCCCCO)O1)N1CCN(Cc2ccc3c(c2)OCO3)CC1,23.7,-18.8,-12.1,2.2,2.2,4.0
COc1cc(CNn2cn[nH]c2=S)cc(Cl)c1OCc1ccc(F)cc1,-12.3,0.7,-1.0,-2.9,30.6,3.5
N#CC1=C(S)N=C(N)C(c2nc(-c3ccccc3)cs2)C12CCCCC2 (centres undefined),63.7*,-9.4,-29.9,3.0,8.8,-4.7
CCOc1ccc(N2C(=O)c3cccnc3C2=O)cc1,17.6,-1.8,-7.7,1.7,1.8,5.8
Cc1c(-c2ccccc2)sc(N)c1C(=O)N1CCOCC1,74.4*,-3.1,5.7,4.1,-16.6,4.9
CCN1CCS/C1=C/C=C/C1=[N+](CC)CCS1,0.2,-34.5,23.1,1.7,-8.7,35.7*
CC(=O)c1sc2nsc(SCCN3CCOCC3)c2c1N,85.9*,-11.4,.,-3.9,8.6,4.9
O=C(c1cccc(Oc2ccccc2)c1)N1CCOCC1,19.2,3.6,-12.4,-20.3,-5.7,1.6
O=C(CCS(=O)(=O)c1cccs1)N1CCN(c2ccc(F)cc2)CC1,17.7,-1.3,-7.4,1.7,-11.1,3.9
Cc1ccnc(NC(=O)C2CCCN(S(=O)(=O)c3ccc4[nH]c(=O)ccc4c3)C2)c1 (centres undefined),1.9,-3.1,-4.4,28.6,-10.5,-3.6
COC(=O)c1ccc(NC(=O)CN2CCOCC2)cc1,74.0*,-9.0,3.5,16.3,18.4,2.0
COc1ccc2sc(NC(=O)c3ccco3)nc2c1,96.3*,-8.4,5.0,-3.3,69.4,10.9
CCCN(CC(=O)Nc1ccccc1OC)C(=O)Cc1ccc2c(c1)CCC2,.,.,-8.3,-0.4,-8.6,10.0
COc1ccccc1CCN=C(N)NS(=O)(=O)c1ccccc1F,65.8*,-5.0,-14.3,9.1,-3.9,2.7
O=C(O)CNC(=O)c1ccc(NC(=O)/C(=C/c2ccccc2)NC(=O)c2ccccc2)cc1,28.6,0.4,10.9,-15.1,47.5,4.4
O=C(CSc1ccc2nnc(-c3ccccn3)n2n1)Nc1cccc(F)c1,31.8,-6.6,-1.2,-11.1,3.7,5.3
CC[C@@]1(c2cccc(C)c2)C(=O)N(C(=O)OC)N1C(=O)OC,25.4,-8.0,-11.5,4.4,9.2,18.1
CC(=O)Nc1ccc(S(=O)(=O)NCC2CCC(C(=O)N3CCCCC3)CC2)cc1 (centres undefined),.,-5.1,-5.3,-4.0,-17.1,4.9
C=CCn1c(CSc2nc3ccccc3s2)nnc1SCC(=O)OCC,17.4,1.7,-6.5,33.1,-29.8,3.3
CCOc1cc(NC(=S)NCCOC)c(OCC)cc1NC(=O)c1cccs1,19.9,-7.8,.,68.8*,145.6,-1.8
Cc1cc(C(=O)CSc2n[nH]c(N)n2)c(C)n1-c1ccccc1,94.6*,-6.4,4.2,1.6,-27.5,-0.7
CC(NC(=O)CSc1nnc(CC(=O)Nc2ccc(Cl)c(Cl)c2)n1C)c1ccccc1 (centres undefined),95.4*,-2.9,-0.4,-7.7,-7.6,0.6
COc1ccc(CNC(=O)[C@H](C)NC(=O)N2CCn3c2nc2ccccc23)cc1,69.7*,-1.1,-15.6,5.0,-9.1,-11.7
CCc1cccc(NC(=O)C2CCCN(c3ncnc4c3nc3n4CCCCC3)C2)c1 (centres undefined),62.9*,-6.9,-1.5,-15.4,-11.5,10.3
